Binding signal data for 8 sequences are collected here from PMC8384837, “Expanding the binding specificity for RNA recognition by a PUF domain”.

What all share (assay): yeast three-hybrid, YBZ-1, SC-Leu-His + 0.5 mM 3-AT, 4 days
What all share (details): tags: N-Gal4 AD-HA kept; label: inside an RPR1-promoter hybrid RNA with tandem MS2 sites; ssRNA

One assay concerns the target PUM1 PUF domain R8-GYR (Homo sapiens, UniProt Q14671 828-1176, N1122G;Q1126R). Summed up:
(§1)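 Repeat regions from input (SC-Leu) and selection (SC-Leu-His + 0.5 mM 3-AT) plates were PCR-amplified and Illumina-sequenced after four days of growth. The cells were strain YBZ-1 with a LexA–MS2 coat fusion and a HIS3 reporter, co-expressing Pumilio-1 PUF domain libraries and matching RNA elements from a centromeric plasmid. The interaction score is the log change in variant frequency from input to selection, taken in log2 with a pseudocount of 1 for absent variants.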

A further assay concerns the target PUM1 PUF domain R8-RHW (Homo sapiens, UniProt Q14671 828-1176, N1122R;Y1123H;Q1126W). Summed up:
as §1

The target in the next assay is PUM1 PUF domain R8-KRK (Homo sapiens, UniProt Q14671 828-1176, N1122K;Y1123R;Q1126K). The method, boiled down:
as §1

The target in a further assay is PUM1 PUF domain R3-AIR (Homo sapiens, UniProt Q14671 828-1176, C935A;R936I;Q939R). The method, boiled down: as §1
The next assay has as its target PUM1 PUF domain R3-LSK (Homo sapiens, UniProt Q14671 828-1176, C935L;R936S;Q939K). The method, boiled down:
as §1

The next assay concerns the target PUM1 PUF domain R7-DNV (Homo sapiens, UniProt Q14671 828-1176, S1079D;E1083V). The method, boiled down: as §1
The target of the next assay is PUM1 PUF domain R7-RSW (Homo sapiens, UniProt Q14671 828-1176, S1079R;N1080S;E1083W). The method, boiled down:
as §1

The target of a further assay is PUM1 PUF domain R1-RSE (Homo sapiens, UniProt Q14671 828-1176, S863R;R864S;Q867E). The method, boiled down: as §1
Another assay concerns the target PUM1 PUF domain R1-YGR (Homo sapiens, UniProt Q14671 828-1176, S863Y;R864G;Q867R). The method, boiled down: as §1
Another assay addresses PUM1 PUF domain R1-RCT (Homo sapiens, UniProt Q14671 828-1176, S863R;R864C;Q867T). The method, boiled down: as §1
The next assay deals with T1, PUM1 PUF domain R6-SWG (Homo sapiens, UniProt Q14671 828-1176, N1043S;Y1044W;Q1047G).
T1 sequence: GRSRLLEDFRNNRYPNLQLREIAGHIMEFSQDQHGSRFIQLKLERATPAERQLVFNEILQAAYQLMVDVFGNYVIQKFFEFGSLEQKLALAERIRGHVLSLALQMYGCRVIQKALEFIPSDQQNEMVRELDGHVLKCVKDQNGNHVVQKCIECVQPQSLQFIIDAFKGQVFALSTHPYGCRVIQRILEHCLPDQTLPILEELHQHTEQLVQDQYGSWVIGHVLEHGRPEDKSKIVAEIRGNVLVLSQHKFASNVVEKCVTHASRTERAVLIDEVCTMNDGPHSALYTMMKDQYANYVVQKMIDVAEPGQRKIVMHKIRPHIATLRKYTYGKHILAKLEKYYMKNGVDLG
The method, boiled down: as §1

For a further assay, the target named is PUM1 PUF domain R2-PWL (Homo sapiens, UniProt Q14671 828-1176, N899P;Y900W;Q903L). The method, boiled down:
as §1

With “GGCUAGAACUAGUGGAUCCCCCGGCGCCCGGCGGCUCGAGCCCGGGUAAGCGUAAAUAGUCUGCAUGCCGCCGGGCGCCAUGCCUGCAGGUCGACUCUAGAAAACAUG”, the binding signal with PUM1 PUF domain R8-GYR is 5.09 log2 enrichment (interaction score); with PUM1 PUF domain R8-RHW, 4.05 log2 enrichment (interaction score); with PUM1 PUF domain R8-KRK, 4.95 log2 enrichment (interaction score).

Consider “GGCUAGAACUAGUGGAUCCCCCGGCGCCCGGCGGCUCGAGCCCGGGUAAGUGUAAGUAGUCUGCAUGCCGCCGGGCGCCAUGCCUGCAGGUCGACUCUAGAAAACAUG”, for which the binding signal is 2.87 log2 enrichment (interaction score) in the assay with PUM1 PUF domain R3-AIR and 6.88 log2 enrichment (interaction score) with PUM1 PUF domain R3-LSK.

For “GGCUAGAACUAGUGGAUCCCCCGGCGCCCGGCGGCUCGAGCCCGGGUAAGUUUAAAUAGUCUGCAUGCCGCCGGGCGCCAUGCCUGCAGGUCGACUCUAGAAAACAUG”, the binding signal in the assay with PUM1 PUF domain R7-DNV was 3.87 log2 enrichment (interaction score); in the assay with PUM1 PUF domain R7-RSW, 2.57 log2 enrichment (interaction score).

In the case of “GGCUAGAACUAGUGGAUCCCCCGGCGCCCGGCGGCUCGAGCCCGGGUAAGUGUAAAUCGUCUGCAUGCCGCCGGGCGCCAUGCCUGCAGGUCGACUCUAGAAAACAUG”, the values for the binding signal in the assay with PUM1 PUF domain R1-RSE and with PUM1 PUF domain R1-YGR were 2.49 log2 enrichment (interaction score) and 5.61 log2 enrichment (interaction score), respectively.

For “GGCUAGAACUAGUGGAUCCCCCGGCGCCCGGCGGCUCGAGCCCGGGUAAGUGUAAAUGGUCUGCAUGCCGCCGGGCGCCAUGCCUGCAGGUCGACUCUAGAAAACAUG”, the figures for the binding signal with PUM1 PUF domain R1-RSE, with PUM1 PUF domain R1-YGR and in the assay with PUM1 PUF domain R1-RCT were 0.71 log2 enrichment (interaction score), 2.18 log2 enrichment (interaction score) and 3.84 log2 enrichment (interaction score), respectively.

For “GGCUAGAACUAGUGGAUCCCCCGGCGCCCGGCGGCUCGAGCCCGGGUAAGUGAAAAUAGUCUGCAUGCCGCCGGGCGCCAUGCCUGCAGGUCGACUCUAGAAAACAUG”, the binding signal with PUM1 PUF domain R6-SWG is 1.35 log2 enrichment (interaction score).

“GGCUAGAACUAGUGGAUCCCCCGGCGCCCGGCGGCUCGAGCCCGGGUAAGUGUAAAUUGUCUGCAUGCCGCCGGGCGCCAUGCCUGCAGGUCGACUCUAGAAAACAUG”: the values for the binding signal in the assay with PUM1 PUF domain R1-YGR and in the assay with PUM1 PUF domain R1-RCT were 6.42 log2 enrichment (interaction score) and 4.25 log2 enrichment (interaction score), respectively.

For “GGCUAGAACUAGUGGAUCCCCCGGCGCCCGGCGGCUCGAGCCCGGGUAAGUGUAAAGAGUCUGCAUGCCGCCGGGCGCCAUGCCUGCAGGUCGACUCUAGAAAACAUG”, in the assay with PUM1 PUF domain R2-PWL, the binding signal was 6.99 log2 enrichment (interaction score).
